High-throughput results deposited in PubChem by National Center for Advancing Translational Sciences (NCATS).
BAZ2B inh: blocks human BAZ2B | Q9UIF8 | AlphaScreen BAZ2B-H3K14Ac peptide displacement | Potency, µM (doses to about 114 µM), hits mostly inhibitors | actives 4.4% (n = 360,000) | AID 504333; also: nearly all actives have a fitted effect of over 60% in size
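In this displacement format the biotinylated H3(5-23) peptide acetylated at Lys14 serves as ligand at 50 nM, with BAZ2B at 50 nM in PBS pH 7.4 containing 0.01% Tween-20. Donor and acceptor beads are 10 ug/mL final.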
G9a block: inhibitors of human histone lysine methyltransferase G9a. Potency, µM (doses to about 102 µM), most hits filed as inhibitors. actives 8.8% (n = 350,000). G9a H3K9 monomethylation, AlphaScreen, 2 h; also: nearly all actives have a fitted effect of over 75% in size
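Using a bead-based AlphaScreen, monomethylated H3K9 product from 2 h room-temperature reactions (G9a 20 nM, peptide 500 nM, SAM 20 uM) was detected with 0.5 ug/mL rabbit anti-H3K9me1 antibody.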
JMJD2A Tudor: inhibitors of human JMJD2A Tudor domain; O75164; AlphaScreen JMJD2A-Tudor / H3K4me3 peptide binding; Potency, µM (series often up to 114 µM), most hits filed as inhibitors; actives 4.4% (n = 390,000); AID 504339; also: nearly all actives have a fitted effect of over 50% in size
L3MBTL1 block: blocks human L3MBTL1; Q9Y468; AlphaScreen L3MBTL1–H3K9me1 peptide binding; Potency, µM (series often up to 57.1 µM), most hits filed as inhibitors; actives 0.66% (n = 230,000); AID 485360; also: nearly all actives have a fitted effect of over 60% in size
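L3MBTL1 50 nM + b-AHA-H3(1-15)K9me1 75 nM, 30 min RT; compound added, 30 min RT; streptavidin donor/Ni-chelate acceptor beads 10 ug/mL each final, 30 min RT dark; AlphaScreen read.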
Sfp inh: Sfp phosphopantetheinyl transferase inhibition. Q9F4F7. Biochemical Sfp PPTase activity, qHTS. Potency, µM, most hits filed as inhibitors. actives 3.5% (n = 310,000);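 also: the enzyme is Sfp with the accession as filed and its product quenches rhodamine fluorescence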
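After 15 min at room temperature with compound, 15 nM Sfp received 5 uM rhodamine-CoA plus 12.5 uM BHQ-2-ybbR (50 mM Hepes pH 7.6, 10 mM MgCl2). Rate came from the fluorescence difference over 30 min, ex 525/em 598 nm.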
HP1b binding inh: blocks HP1-beta chromodomain binding to methylated histone tails; AlphaScreen HP1-beta / biotin-H3K9me3 peptide binding; Potency, µM (highest dose often 114 µM), most hits filed as inhibitors; actives 0.56% (n = 390,000); P83916; also: nearly all actives have a fitted effect of over 70% in size
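Compound inhibition of the preformed complex between 50 nM HP1-beta and 50 nM biotinylated H3K9me3 peptide was read by AlphaScreen. Buffer was PBS pH 7.4 with 0.01% Tween-20. Incubations ran 30 min at room temperature, with 10 ug/mL donor/acceptor beads.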
Each line names hits and unclear results; the compound was inactive in the other large screens. Hits are enriched below; roughly 12% of the tested compounds scored in any of these assays. Calls follow the shape of the dose curve; as a rule, active = well fitted curve in the direction sought with a large enough effect; inconclusive = small, poorly fitted or top-dose-only effect, or another doubt; inactive = no such curve, though single readings can be large; an effect the other way counts as inactive or inconclusive.

CCOC(=O)C1(C)/C(=N/Nc2ccccc2Cl)C(=O)C(=O)N1c1ccccc1 (centres undefined)	BAZ2B inh 50µM, G9a block 3.5µM, JMJD2A Tudor 40µM, HP1b binding inh inconclusive (no result: L3MBTL1 block)
CCOC(=O)c1c(C)[nH]c(C)c1S(=O)(=O)N(C)CC(=O)Nc1cccc(Cl)c1C	none (no result: L3MBTL1 block, Sfp inh)
COc1ccc(NCc2ccsc2)cc1	BAZ2B inh 18µM, G9a block 35µM, JMJD2A Tudor 56µM (no result: L3MBTL1 block)
CCCn1c(C)nc2c(NCCOC)nc(C)nc21	none (no result: BAZ2B inh, G9a block, JMJD2A Tudor, L3MBTL1 block, HP1b binding inh)
CCc1ccc(NC(=O)CC2C(=O)N(c3cccc(C)c3)C(=O)N2CCC(C)C)cc1 (centres undefined)	none (no result: L3MBTL1 block, Sfp inh)
Cc1ccc(C(=O)CC2(O)C(=O)N(C)c3ccccc32)o1 (centres undefined)	G9a block 50.1µM (no result: L3MBTL1 block)
COCCN(C(=O)CN1CCc2ccccc21)c1c(N)n(Cc2ccccc2)c(=O)[nH]c1=O	G9a block inconclusive (no result: Sfp inh)
O=S(=O)(NCCN1CCOCC1)c1ccc(Cl)c(Cl)c1	G9a block inconclusive (no result: L3MBTL1 block)
CCOC(=O)c1[nH]c(C)c(C(=O)OC)c1C	none
CCOC(=O)c1c(-c2ccc(Cl)cc2)csc1NC(=O)CNCc1ccco1	BAZ2B inh 39.8µM, JMJD2A Tudor 44.7µM, Sfp inh 50.1µM, HP1b binding inh inconclusive (no result: L3MBTL1 block)
CC12CC[C@@H]3c4ccc(OS(=O)(=O)O)cc4CC[C@H]3C1CCC2=O (some centres undefined)	none (no result: BAZ2B inh, JMJD2A Tudor, L3MBTL1 block, HP1b binding inh)
CC(C)(C)C(=O)NCc1ccc(C(=O)CN2C(=O)NC3(CCCC3)C2=O)s1	none (no result: Sfp inh)
O=C(NC1=NCCS1)C12CC3CC(C1)CC(C(=O)NC1=NCCS1)(C3)C2	BAZ2B inh 50µM, G9a block inconclusive, JMJD2A Tudor 56µM
CCc1nnc(SCc2cc(C)ccc2C)c2cc3sc(C)cc3n12	G9a block 10µM (no result: L3MBTL1 block, Sfp inh)
CCOc1ccc(-c2nc(S(=O)(=O)c3ccccc3)c(N3CCC(C(N)=O)CC3)o2)cc1	BAZ2B inh inconclusive, JMJD2A Tudor 70.8µM, HP1b binding inh inconclusive (no result: G9a block, L3MBTL1 block)
CCCCN(C)C(=O)c1nc2ccccn2c1CN1CCC[C@H]1C(=O)OC	JMJD2A Tudor 40µM
Cc1ccc2cc(C#N)c(N3CCCN(C(=O)C4CCCO4)CC3)nc2c1C (centres undefined)	none
CCOC(=O)c1c(-c2ccccc2)csc1NC(=O)C(C)NCc1ccco1 (centres undefined)	BAZ2B inh 50.1µM, G9a block 25.1µM, JMJD2A Tudor inconclusive, Sfp inh inconclusive, HP1b binding inh 28.2µM
Cc1ccc(C2C(C#N)=C(N)N(c3cccnc3)C3=C2C(=O)CCC3)s1 (centres undefined)	BAZ2B inh inconclusive, G9a block 40µM
Cc1cccnc1NC(=S)Nc1ccc(F)cc1F	BAZ2B inh inconclusive, G9a block 50µM, Sfp inh 18µM
CC1OC2(C)OC(=N)C1(C#N)C(C#N)(C#N)C2c1ccccc1 (centres undefined)	none
O=C(Nc1cccnc1)c1ccc(N2CCOCC2)c([N+](=O)[O-])c1	none
CCOc1ccc(OCC)c(NC(=O)CCC(=O)N2CCOc3ccccc32)c1	none (no result: L3MBTL1 block, Sfp inh)
Cc1ccc(-n2nnnc2SCc2nc3sc(C)c(C)c3c(=O)[nH]2)cc1	none
CCCN1C(=O)C(Cc2nc3ccccc3c(=O)n2-c2cccc(C)c2)c2ccccc21 (centres undefined)	none (no result: L3MBTL1 block, Sfp inh)
COc1ccc(NC(=O)Cn2cnc3sc(C)c(S(=O)(=O)N4CCN(C)CC4)c3c2=O)cc1Cl	none (no result: L3MBTL1 block, Sfp inh)
CC12CN3CC(c4ccccc4)(CN(C1)C3c1ccc(O)cc1)C2=O (centres undefined)	none (no result: L3MBTL1 block, Sfp inh)
CCCN1C(=O)c2[nH]nc(-c3cccc(OC)c3)c2C1c1ccccn1 (centres undefined)	none (no result: L3MBTL1 block, Sfp inh)
CC(C)CCNC(=O)[C@H](CC(C)C)NC(=O)[C@H]1O[C@@H]1C(=O)O	G9a block 35µM (no result: JMJD2A Tudor, HP1b binding inh)
CS(=O)(=O)N1CCC2(CCCN(c3ccccn3)C2)CC1	none (no result: BAZ2B inh, JMJD2A Tudor, L3MBTL1 block, HP1b binding inh)
COc1ccc2[nH]c(=O)c(CN(C3CCCCC3)C(c3nnnn3Cc3ccco3)C(C)C)cc2c1 (centres undefined)	G9a block 22.4µM, JMJD2A Tudor inconclusive, L3MBTL1 block inconclusive, Sfp inh 3.16µM, HP1b binding inh inconclusive
